Source: PubChem BioAssay (NCATS)
Results filed as inconclusive are left out. Calls of active or inactive are those of the source. Unless noted, calls come from the whole dose curve; as a rule, active = well fitted curve in the direction sought with a large enough effect; inconclusive = small, poorly fitted or top-dose-only effect, or another doubt; inactive = no such curve, though single readings can be large; an effect the other way counts as inactive or inconclusive.

How the values were obtained:
[1] = Cell Viability - N2a (AID 540); details: N2a mouse neuroblastoma cell viability; activity change, negative = cytotoxicity: at 92.2 µM (top of the series); note: nearly all actives have a fitted effect of over 45% in size; note: potency is the fitted concentration of half-maximal effect;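 for activity change, negative = cytotoxicity: plate controls were DMSO alone for no effect and tamoxifen control for full effect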
Summary of the method: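 CellTiter-Glo ATP luminescence, read 20 min after reagent at room temperature, reported viability following 40 h compound treatment at 37 °C. N2a mouse neuroblastoma cells seeded 1500/well; Hill equation gave AC50.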

[2] = Cell Viability - H-4-II-E (AID 543); details: H-4-II-E rat hepatoma viability; series mostly up to 92.2 µM;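 note: cells exposed to compound for 40 hours; nearly all actives have a fitted effect of over 35% in size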; note: potency is the fitted concentration of half-maximal effect
Summary of the method: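 CellTiter-Glo luminescence (intracellular ATP) measured after 40 h compound exposure at 37 °C in H-4-II-E rat hepatoma cells seeded at 1500/well. Values are AC50s fitted with the standard Hill equation.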

[3] = MultiTox-Fluor Cytotoxicity Assay - LYMP1-002 - Dead Cells (AID 960); details: LYMP1-002 lymphoblastoid cells, dead-cell protease fluorescence; series mostly up to 46.1 µM; note: nearly all actives have a fitted effect of over 60% in size; note: potency is the fitted concentration of half-maximal effect
Summary of the method: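 Dead-cell fluorescence (Ex/Em 485/520) after 16 h compound exposure at 37 C of LYMP1-002 lymphoblastoid cells in complete medium; AC50 by Hill equation, with data scaled between DMSO and 15 uM tetraoctylammonium bromide.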

[4] = Cell Viability - LYMP2-004 (AID 966); details: LYMP2-004 lymphoblastoid cell viability, qHTS; series mostly up to 92.2 µM; note: nearly all actives have a fitted effect of over 65% in size; note: potency is the fitted concentration of half-maximal effect;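 for activity change, negative = cytotoxicity: plate controls were DMSO only for no effect and tetraoctylammonium bromide control for full effect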
Summary of the method: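 AC50 values come from Hill modelling of concentration-dependent loss of intracellular ATP, measured by CellTiter-Glo luminescence. Human LYMP2-004 lymphoblastoid cells (2500/well) were exposed to compound for 24 h at 37 C.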

[5] = qHTS assay for small molecule antagonists of retinoid X receptor alpha signaling (AID 588546; active = well fitted inhibition curve with a large enough effect in the signal ratio, with a control signal flat, not every such curve was filed as active; the % refers to the signal ratio; note: potency is the fitted concentration of half-maximal effect;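 for max response: cells stimulated with 9-cis-retinoic acid as agonist; % is set by controls: 0 for no effect and ±100 for the full control effect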); details: HEK293T RXRa-UAS-bla, beta-lactamase ratio, antagonist mode; measured here: W530 green channel, cytotoxicity proxy
Summary of the method: (§1)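 Beta-lactamase reporter inhibition, read as CCF4 fluorescence ratio (ex 405, em 460/530 nm) after 2 h at RT. HEK293T UAS-bla cells, 2500/well, were stimulated with 9-cis-RA at 500 or 100 nM final alongside test compound for 18 h at 37 C.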

[6] = target: Retinoic acid receptor RXR-alpha (Homo sapiens) (UniProt P19793); test: as above; details: HEK293T RXRa-UAS-bla, beta-lactamase ratio, antagonist mode
Summary of the method: as §1

[7] = Cell Viability - BJ (AID 421; calls by dose curve;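 note: potency is the fitted concentration of half-maximal effect; cells exposed to compound for 40 hours at 37 °C before readout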); details: BJ fibroblast viability, qHTS
Summary of the method: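 Quantitative HTS: ATP depletion in BJ cells after 40 hr compound exposure in complete culture medium, detected with CellTiter-Glo; AC50 from standard Hill fits.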

[8] = target: Mitogen-activated protein kinase 10 (Mus musculus) (UniProt Q61831); test: JNK3 AlphaScreen Assay (AID 530; active = well fitted curve in either direction with a large enough effect, not every such curve was filed as active;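 note: kinase came from lysate of stimulated human HepG2 cells; signal reports phosphorylation of biotinylated GST-cJun 1-79 at Ser73 with 10 µM ATP; % is set by controls: 0 for no effect and ±100 for the full control effect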); details: JNK3 lysate, c-Jun phosphorylation; series mostly up to 11.4 µM
Summary of the method: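 qHTS titrations with 15 min compound pre-incubation before adding ATP (10 uM final). Read-out: AlphaScreen of Ser73-phosphorylated biotin-GST-cJun using HepG2 lysate JNK3 activated by IL-1β and TNFα.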

[9] = Cell Viability - LYMP1-003 - Assay at 40 hr (AID 964); details: LYMP1-003 lymphoblastoid viability; series mostly up to 92.2 µM; note: nearly all actives have a fitted effect of over 60% in size; note: potency is the fitted concentration of half-maximal effect
Summary of the method: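 Viability is taken as cellular ATP, read by CellTiter-Glo luminescence after 40 h of compound exposure at 37 C. Cells: human lymphoblastoid line LYMP1-003 at 2500/well; AC50 values derived by Hill-equation fitting of concentration-response data.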

[10] = Cell Viability - LYMP2-013 (AID 970); details: LYMP2-013 lymphoblastoid cells viability; series mostly up to 92.2 µM; note: nearly all actives have a fitted effect of over 55% in size; note: potency is the fitted concentration of half-maximal effect
Summary of the method: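 qHTS cytotoxicity: ATP-dependent luminescence (CellTiter-Glo, 30 min room temperature) read after 24 h compound exposure at 37 C of 2500 LYMP2-013 lymphoblastoid cells per well. Concentration-response fitted with Hill equation to give AC50.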

[11] = Cell Viability - LYMP2-016 (AID 984); details: LYMP2-016 lymphoblastoid cell viability, qHTS; series mostly up to 92.2 µM; note: nearly all actives have a fitted effect of over 55% in size; note: potency is the fitted concentration of half-maximal effect
Summary of the method: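 Cytotoxicity was scored by luminescent ATP content (CellTiter-Glo) after 24 h compound exposure at 37 C of a human lymphoblastoid line at 2500 cells/well. Concentration-response data were fitted to the Hill equation for AC50.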

[12] = Cell Viability - LYMP2-018 (AID 985); details: LYMP2-018 lymphoblastoid cells, viability (qHTS); series mostly up to 92.2 µM; note: nearly all actives have a fitted effect of over 50% in size; note: potency is the fitted concentration of half-maximal effect;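 for activity change, negative = cytotoxicity: plate controls were DMSO only for no effect and tetraoctylammonium bromide at 92 µM for full effect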
Summary of the method: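 Viability read as CellTiter-Glo luminescence (cellular ATP) after 24 hr compound exposure at 37 C of 2500 LYMP2-018 lymphoblastoid cells/well, pre-plated 5 hr. Hill-equation modelling gave AC50.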

[13] = Cell Viability - LYMP2-022 (AID 987); details: LYMP2-022 lymphoblastoid cell viability; series mostly up to 92.2 µM; note: nearly all actives have a fitted effect of over 55% in size; note: potency is the fitted concentration of half-maximal effect
Summary of the method: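 Cytotoxicity read as decreased cellular ATP (CellTiter-Glo luminescence, 30 min room temperature) after 24 hours compound exposure of 2500 lymphoblastoid LYMP2-022 cells/well at 37 C. Concentration-response data fitted with standard Hill equation for AC50.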

[14] = qHTS assay for environmental chemicals that activate the Aryl hydrocarbon Receptor (AhR) signaling pathway (AID 651777); details: 1A2-DRE human hepatoma cells, luciferase, 24 h; activation: stronger effect = higher value; note: nearly all actives have a fitted effect of over 15% in size; note: potency is the fitted concentration of half-maximal effect; for activation: % of control where 0% means no effect
Summary of the method: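 Concentration–response screening used 1,200 1A2-DRE cells per well, 24 hr compound exposure (37 C, 5% CO2), and One-Glo luminescence as the AhR-driven CYP1A2 reporter signal.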

[15] = Cell Viability - HepG2 (AID 433; calls by dose curve;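 note: potency is the fitted concentration of half-maximal effect; cells exposed to compound for 40 hours; potency for ATP loss meaning cytotoxicity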); details: qHTS
Summary of the method: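 Cytotoxicity read as ATP loss (CellTiter-Glo luminescence) after 40 hr compound exposure of HepG2, 1500 cells/well, 37 °C. AC50 by Hill equation; 0% set by DMSO, 100% inhibition by 100 uM tamoxifen.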

[16] = MultiTox-Fluor Cytotoxicity Assay - LYMP1-002 - Live Cells (AID 955); details: LYMP1-002 lymphoblastoid live-cell protease fluorescence viability; series mostly up to 46.1 µM;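 note: cells exposed to compound for 16 hours; % is set by controls: 0 for no effect and ±100 for the full control effect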
Summary of the method: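 After 16 h compound exposure at 37 C, live LYMP1-002 lymphoblastoid cells (2500/well) were quantified by cleavage of cell-permeant GF-AFC substrate, read at 405/510 nm after 60 min. Concentration-response fitted with Hill equation for AC50.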

[17] = Cell Viability - LYMP2-002 (AID 977); details: LYMP2-002 lymphoblastoid cell viability, qHTS; series mostly up to 92.2 µM; note: potency is the fitted concentration of half-maximal effect
Summary of the method: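 Human lymphoblastoid cells (2500/well) in complete medium were preincubated 5 hr at 37 C, then exposed to compounds for 24 hr at 37 C. Intracellular ATP was read by CellTiter-Glo luminescence; AC50 came from Hill-equation concentration-response fits.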

[18] = Cell Viability - LYMP2-020 (AID 986); details: series mostly up to 92.2 µM; note: nearly all actives have a fitted effect of over 55% in size; note: potency is the fitted concentration of half-maximal effect
Summary of the method: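 Cytotoxicity in qHTS format: luminescent ATP readout from CellTiter-Glo after 24 h compound exposure at 37 C in complete medium. LYMP2-020 lymphoblastoid cells were seeded at 2500/well; concentration-response data fitted to the Hill equation for AC50.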

[19] = target: Thyroid hormone receptor beta (Homo sapiens) (UniProt P10828); test: qHTS assay for small molecule antagonists of thyroid hormone receptor beta signaling (AID 588547; active = well fitted inhibition curve with a large enough effect in the signal ratio, with a control signal flat, not every such curve was filed as active; the % refers to the signal ratio;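 note: cells stimulated with 0.4 nM T3 agonist during compound exposure; % is set by controls: 0 for no effect and ±100 for the full control effect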); details: TR-UAS-bla HEK293, beta-lactamase ratio, antagonist mode, 18 h
Summary of the method: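 Inhibition of T3-driven (0.4nM final) beta-lactamase reporter activity was measured over 0.59 nM to 92 uM compound after 18 h at 37 C. The cells were GripTite HEK293 TR-UAS-bla in charcoal/dextran-stripped serum, with CCF4 ratio read-out and IC50 from Hill fits.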

[20] = target: Nuclear receptor subfamily 1 group I member 2 (Rattus norvegicus) (UniProt Q9R1A7); test: qHTS assay for small molecule activators of the rat pregnane X receptor (rPXR) signaling pathway (AID 651751; call rule not given here; note: 0% is about no effect); details: rPXR reporter cells, luciferase (One-Glo), 24 h
Chain of Nuclear receptor subfamily 1 group I member 2 (Rattus norvegicus) (Q9R1A7 whole entry, looked up): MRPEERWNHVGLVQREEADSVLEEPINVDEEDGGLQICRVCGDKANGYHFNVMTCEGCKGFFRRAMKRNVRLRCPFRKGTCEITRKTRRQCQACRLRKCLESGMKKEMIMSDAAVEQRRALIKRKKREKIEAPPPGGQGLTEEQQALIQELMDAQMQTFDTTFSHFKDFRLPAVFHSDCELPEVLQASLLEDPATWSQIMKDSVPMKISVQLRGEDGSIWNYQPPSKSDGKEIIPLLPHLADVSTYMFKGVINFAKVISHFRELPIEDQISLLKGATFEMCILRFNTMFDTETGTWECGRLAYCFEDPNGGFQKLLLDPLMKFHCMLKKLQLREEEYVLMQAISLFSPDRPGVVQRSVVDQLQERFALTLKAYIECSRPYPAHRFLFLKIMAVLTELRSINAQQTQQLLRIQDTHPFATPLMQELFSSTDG

Chain of Thyroid hormone receptor beta (Homo sapiens) (P10828 whole entry, looked up): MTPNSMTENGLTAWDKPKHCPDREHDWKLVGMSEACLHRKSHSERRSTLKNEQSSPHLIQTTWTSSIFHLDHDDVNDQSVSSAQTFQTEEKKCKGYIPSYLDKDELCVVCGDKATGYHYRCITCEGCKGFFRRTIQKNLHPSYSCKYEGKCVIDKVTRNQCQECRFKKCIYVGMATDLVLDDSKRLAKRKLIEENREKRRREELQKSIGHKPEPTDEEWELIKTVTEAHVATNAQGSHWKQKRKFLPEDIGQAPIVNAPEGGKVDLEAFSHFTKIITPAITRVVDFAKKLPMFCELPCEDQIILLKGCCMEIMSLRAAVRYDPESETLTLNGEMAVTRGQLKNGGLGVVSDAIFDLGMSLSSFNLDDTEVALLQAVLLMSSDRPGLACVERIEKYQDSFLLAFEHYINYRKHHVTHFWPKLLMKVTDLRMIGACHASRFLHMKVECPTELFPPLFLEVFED
Chain of Retinoic acid receptor RXR-alpha (Homo sapiens) (P19793 whole entry, looked up): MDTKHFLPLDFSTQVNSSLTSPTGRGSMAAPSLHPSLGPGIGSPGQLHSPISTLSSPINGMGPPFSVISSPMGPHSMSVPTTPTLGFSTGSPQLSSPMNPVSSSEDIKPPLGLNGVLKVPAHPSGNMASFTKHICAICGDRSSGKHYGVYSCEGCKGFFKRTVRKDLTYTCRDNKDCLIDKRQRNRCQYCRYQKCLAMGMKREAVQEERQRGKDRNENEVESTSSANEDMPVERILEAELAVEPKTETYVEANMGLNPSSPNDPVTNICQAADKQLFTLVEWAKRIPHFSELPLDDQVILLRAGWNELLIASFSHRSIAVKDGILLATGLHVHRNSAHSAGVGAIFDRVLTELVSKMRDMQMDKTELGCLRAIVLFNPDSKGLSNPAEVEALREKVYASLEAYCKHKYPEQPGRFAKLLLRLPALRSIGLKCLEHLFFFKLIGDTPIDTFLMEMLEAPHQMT

O=C=Nc1ccc(Cl)c(Cl)c1
Potency [1]: 31.6 µM (active)
Potency [2]: 31.6 µM (active)
Potency [3]: inactive
Potency [4]: inactive
max response [5]: 26.4%
Potency [6]: 14.1 µM (active)

CC1=C(/C=C/C(C)=C/C=C/C(C)=C/C=O)C(C)(C)CCC1
Potency [7]: 35.2 µM (active)
Potency [8]: inactive
Potency [1]: 31.6 µM (active)
Potency [2]: 25.1 µM (active)
Potency [3]: 31.6 µM (active)
Potency [9]: 50.1 µM (active)
Potency [4]: 39.8 µM (active)
Potency [10]: 50.1 µM (active)
Potency [11]: 50.1 µM (active)
Potency [12]: 39.8 µM (active)
Potency [13]: 39.8 µM (active)
max response [5]: -0.803%
max response [6]: -29.6% (inactive)
activation [14]: 4.9% (inactive)

C1CCCNCC1
Potency [7]: > 92 µM (inactive)
Potency [15]: > 92 µM (inactive)
activity change, negative = cytotoxicity [1]: -7.29% (inactive)
Potency [2]: inactive
outcome [16]: inactive
Potency [9]: inactive
Potency [4]: inactive
Potency [10]: inactive
Potency [17]: inactive
Potency [11]: inactive
Potency [12]: inactive
Potency [18]: inactive
Potency [13]: inactive
max response [5]: -4.82%
max response [6]: 5.08% (inactive)
activity change % (negative = inhibition) [19]: -19.9% (inactive)
activation [14]: 0.178% (inactive)
max response [20]: 1.16% (inactive)

Oc1cc2c(cc1O)[C@H]1c3ccc(O)c(O)c3OC[C@@]1(O)C2
activity change, negative = cytotoxicity [1]: -91.8% (active)
Potency [3]: inactive
Potency [9]: 39.8 µM (active)
Potency [4]: 31.6 µM (active)
Potency [10]: 31.6 µM (active)
Potency [17]: 39.8 µM (active)
Potency [11]: 39.8 µM (active)
Potency [12]: 31.6 µM (active)
Potency [18]: 39.8 µM (active)
Potency [13]: 31.6 µM (active)
max response [5]: -1.27%
max response [6]: -15.2% (inactive)
activity change % (negative = inhibition) [19]: -14.1% (inactive)
activation [14]: -1.85% (inactive)
max response [20]: -8.86% (inactive)

CN(C)c1ccc(C(=N)c2ccc(N(C)C)cc2)cc1
Potency [15]: 57 µM (active)
Potency [8]: inactive
Potency [1]: 31.6 µM (active)
Potency [2]: 12.6 µM (active)
Potency [3]: 15.8 µM (active)
Potency [12]: 39.8 µM (active)
Potency [18]: 39.8 µM (active)
Potency [13]: 25.1 µM (active)
activity change % (negative = inhibition) [19]: -25.2% (inactive)
activation [14]: 13.1% (inactive)

CC[C@@H](CO)Nc1nc(NCc2ccccc2)c2ncn(C(C)C)c2n1
Potency [8]: inactive

CN(C)Cc1ccccc1-c1ccc2ncnc(NC3CCNCC3)c2c1
Potency [8]: inactive

Fc1cccc(CSc2ncnc3c2ncn3[C@H]2CCCS2)c1
Potency [8]: inactive

NS(=O)(=O)c1cc2c(cc1Cl)N[C@H](Cc1ccccc1)NS2(=O)=O
Potency [8]: inactive

C/C(=N/O)[C@@H]1C[C@H](CC(=O)O)C1(C)C
Potency [8]: inactive

CC(C)(N=NC(C)(C)C1=NCCN1)C1=NCCN1
Potency [8]: inactive

O=C(O)c1cc(N=Nc2ccc([N+](=O)[O-])cc2)ccc1O
Potency [7]: > 92 µM (inactive)
Potency [15]: > 92 µM (inactive)
Potency [8]: inactive
activity change, negative = cytotoxicity [1]: -5.65% (inactive)
Potency [2]: inactive
outcome [16]: inactive
Potency [9]: inactive
Potency [4]: inactive
Potency [10]: inactive
Potency [17]: inactive
Potency [11]: inactive
Potency [12]: inactive
activity change % (negative = inhibition) [19]: 12.8% (inactive)
Potency [14]: 4.47 µM (active)

COc1ccccc1-c1nc(NCc2ccccc2)c2ccccc2n1
Potency [8]: inactive

C[C@]12CC[C@H]3c4ccc(O)cc4CC[C@@H]3[C@H]1CC[C@@H]2OC(=O)CCC1CCCC1
Potency [8]: inactive

CN(C)c1ccc(-c2cc(NCc3ccccc3)ncn2)cc1
Potency [8]: inactive

Cc1cn([C@H]2C[C@H](N=[N+]=[N-])[C@H](CO)O2)c(=O)[nH]c1=O
Potency [8]: inactive

Cc1nc2cnc(OCc3ccccc3)nc2n(Cc2ccc(F)cc2)c1=O
Potency [8]: inactive

N=C(N)SCCc1ccncc1
Potency [8]: inactive

CC(=O)/C(=N\N=C(N)N)c1ccccc1
Potency [8]: inactive

CN(N=O)c1ccc(/C=C\c2ccnc3ccccc23)cc1
Potency [8]: inactive

O=C(O)CCC(=O)c1ccc(Cl)cc1
Potency [8]: inactive

COc1cccc(Cn2c(=O)c(C)nc3cnc(Oc4cccc(Cl)c4)nc32)c1
Potency [8]: inactive

COc1ccc2cc1Oc1ccc(cc1)C[C@H]1c3cc(c(OC)cc3CCN1C)Oc1c(OC)c(OC)cc3c1[C@@H](C2)N(C)CC3
Potency [8]: inactive

O=C(O)[C@@H](S)[C@H](S)C(=O)O
Potency [8]: inactive

S=C(Nc1ccc2c(c1)Cc1ccccc1-2)Nc1ccc2c(c1)Cc1ccccc1-2
Potency [8]: inactive

CNc1ncncc1-c1ccc(C(=O)N(C)C)cc1
Potency [8]: inactive
